NOMO-1 viab = NOMO-1 AML cell viability reduction, primary screen, STK33 inhibitor project, CellTiter-Glo luminescence | NOMO-1 AML viability, 72 h | inhibition, % (no concentration beside the values) | 7.5% of 37,000 active | AID 2330, 2010; in the data active means inhibition above about 80%
PD-1 reversal = activators reversing PD-1 mediated T-cell inhibition, primary screen, luminescence, primary human CD4 T cells, PD-L1 beads | CellTiter-Glo 96 h | activation, % (test concentration not listed) | 29,000 tested, under 10 active; call rule not given here;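 further: 0% = median vehicle wells and 100% = positive control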
STK33 kin inh = STK33 kinase inhibitors, primary screen, biochemical, luminescence, ADP-Glo, MBP substrate; Serine/threonine-protein kinase 33 (Homo sapiens), Q9BYT3; inhibition, % at 12.5 µM; 0.44% of 27,000 active; AID 2322, 2010; in the data active means inhibition above about 20%
Target sequence (Q9BYT3 whole entry, looked up): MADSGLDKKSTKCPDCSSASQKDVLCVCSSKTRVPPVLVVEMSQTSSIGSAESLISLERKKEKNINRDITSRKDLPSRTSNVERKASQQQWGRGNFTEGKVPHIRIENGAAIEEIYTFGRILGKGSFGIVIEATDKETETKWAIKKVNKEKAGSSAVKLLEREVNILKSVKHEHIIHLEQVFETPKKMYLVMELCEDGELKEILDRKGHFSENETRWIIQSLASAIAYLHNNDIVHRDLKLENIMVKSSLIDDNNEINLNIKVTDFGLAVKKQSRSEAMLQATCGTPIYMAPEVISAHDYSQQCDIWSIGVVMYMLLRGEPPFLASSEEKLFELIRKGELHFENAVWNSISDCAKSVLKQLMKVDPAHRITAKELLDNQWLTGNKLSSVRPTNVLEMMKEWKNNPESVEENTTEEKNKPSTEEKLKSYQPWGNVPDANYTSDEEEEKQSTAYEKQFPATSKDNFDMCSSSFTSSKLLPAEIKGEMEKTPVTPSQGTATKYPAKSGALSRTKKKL
The depositor's hits bear a star. Only a selection was taken, and hits are over-represented in it overall.

For COc1ccc(CCn2c(C)cc(O)cc2=O)cc1OC the results were NOMO-1 viab 25.5 and PD-1 reversal 0.5.
`C[C@@H]1CN([C@@H](C)CO)C(=O)c2cc(NC(=O)Nc3ccccc3)ccc2O[C@@H]1CN(C)Cc1ccc(C(F)(F)F)cc1` gave NOMO-1 viab 97.5*, PD-1 reversal -1.0 and STK33 kin inh 1.5.
`CCOC(=O)C1CCCN(Cc2nc(N)nc(Nc3ccccc3)n2)C1` (stereo unspecified) gave NOMO-1 viab 112.6*, PD-1 reversal 0.4 and STK33 kin inh -1.9.
`Cc1cc(C)nc(N(C#N)C(C(=O)c2ccccc2)c2ccccc2)n1` (stereo unspecified) gave NOMO-1 viab 110.2* and STK33 kin inh -1.3.
Screening COc1ccc(S(=O)(=O)Nc2ccc3c(c2)C(=O)N([C@H](C)CO)C[C@H](C)[C@H](CN(C)S(=O)(=O)c2ccc(OC)cc2)OCCCC[C@@H](C)O3)cc1 returned NOMO-1 viab 38.3, PD-1 reversal 0.1 and STK33 kin inh 3.5.
Cc1cc(=O)[nH]c(SCC(=O)Nc2ccc([N+](=O)[O-])cc2)n1 was read as NOMO-1 viab -9.3, PD-1 reversal 0.7 and STK33 kin inh 4.5.
Cc1ccc(S(=O)(=O)Nc2ccc3c(c2)CC(=O)N([C@@H](C)CO)C[C@H](C)[C@@H](CN(C)Cc2ccc(C(F)(F)F)cc2)O3)cc1 was read as NOMO-1 viab 98.1*, PD-1 reversal -0.5 and STK33 kin inh 6.4.
O=C(CSc1nc(O)cc(=O)n1-c1ccccc1)Nc1ccc2ccccc2c1 was read as NOMO-1 viab 14.4 and STK33 kin inh -1.2.
COc1ccc(NC(=O)CS(=O)(=O)c2ccc3ccccc3c2)cc1 was read as NOMO-1 viab 28.2, PD-1 reversal -0.5 and STK33 kin inh 1.0.
`O=C(Oc1ccc(N(Cc2cccs2)C2=NS(=O)(=O)c3ccccc32)cc1)c1ccccc1` gave NOMO-1 viab 34.7 and PD-1 reversal 0.6.
Screening O=C(Nc1ccc(F)cc1)C(=S)NC1CCCCC1 returned NOMO-1 viab 42.1 and PD-1 reversal 0.3.
`COc1cccc(NC(=O)CSc2nc(N)c(-c3ccccc3)c(=O)[nH]2)c1` gave NOMO-1 viab -12.3, PD-1 reversal 0.2 and STK33 kin inh 4.0.
CC(C)NC(=O)Nc1ccc2c(c1)C(=O)N([C@H](C)CO)C[C@H](C)[C@H](CN(C)Cc1ccc(C(F)(F)F)cc1)OCCCC[C@@H](C)O2 was read as NOMO-1 viab 40.0, PD-1 reversal 1.7 and STK33 kin inh -0.8.
`COc1ccc(CN(C)C[C@H]2Oc3c(NC(=O)Nc4ccc(C(F)(F)F)cc4)cccc3C(=O)N([C@@H](C)CO)C[C@@H]2C)cc1` gave NOMO-1 viab 101.0* and PD-1 reversal -6.3.
`C[C@@H]1CN([C@H](C)CO)C(=O)Cc2cc(N(C)C)ccc2O[C@@H]1CN(C)Cc1ccc(Oc2ccccc2)cc1` gave NOMO-1 viab 117.7*, PD-1 reversal -3.0 and STK33 kin inh -0.7.
Screening COc1cccc2cc(-c3nnc(SCC(=O)Nc4ccc5ccccc5c4)n3C)oc12 returned NOMO-1 viab 17.2, PD-1 reversal 1.0 and STK33 kin inh 2.2.
Cc1nnc(SCC(=O)Nc2ccc(Cl)cc2O)s1 was read as STK33 kin inh 1.9.
`Cc1cc(C(=O)CSc2nnnn2-c2ccccc2)c(C)n1-c1cc(F)ccc1F` gave NOMO-1 viab 13.4 and STK33 kin inh -0.2.
Cc1ccc(C)c(NC(=O)CSc2nnnn2-c2ccc(C(=O)O)cc2)c1 was read as NOMO-1 viab 12.6, PD-1 reversal -1.1 and STK33 kin inh 0.8.
For Cc1ccc(S(=O)(=O)Nc2ccc3c(c2)CC(=O)N([C@@H](C)CO)C[C@@H](C)[C@@H](CN(C)Cc2ccc(C(F)(F)F)cc2)O3)cc1 the results were NOMO-1 viab 83.8*, PD-1 reversal -1.3 and STK33 kin inh 7.2.
`COc1ccc(-c2coc3cc(O)ccc3c2=O)c(OC)c1O` gave NOMO-1 viab 8.5 and STK33 kin inh 1.4.
For CSc1cccc(NC(=O)C(C)NS(=O)(=O)c2ccccc2)c1 (stereo unspecified) the results were NOMO-1 viab 39.2, PD-1 reversal -0.7 and STK33 kin inh -1.5.
For C[C@@H]1CCCCO[C@@H](CN(C)Cc2ccc(C(=O)Nc3ccccc3N)cc2)[C@@H](C)CN([C@H](C)CO)C(=O)c2cc(NS(=O)(=O)c3ccc(F)cc3)ccc2O1 the results were NOMO-1 viab 140.8* and PD-1 reversal -0.6.

Source: PubChem
